From PubChem BioAssay
SSB-PriA inh – inhibitors of Klebsiella pneumoniae PriA binding to SSB C-terminal tail, primary screen, biochemical, AlphaScreen. AlphaScreen SSBct-PriA binding, biotinylated peptide. inhibition, % at 33 µM. actives 0.6% (n = 430,000); in the data active = inhibition mostly above about 37%, no sharp cut-off; inactive = mostly below about 20%
RecA intein inh – Mtb RecA intein splicing inhibitors, primary screen, biochemical, fluorescence, HTS; actives 0.75% (n = 290,000); inhibition, % (no concentration beside the values); cell-free RecA intein splicing; AID 2221, 2009; Protein RecA (Mycobacterium tuberculosis (strain ATCC 25618 / H37Rv)), P9WHJ3; in the data active = inhibition above about 30%
CCHF vOTU inh-1 – CCHFV vOTU protease inhibitors, primary screen, biochemical, Pep-AMC substrate, fluorescence; Crimean-Congo hemorrhagic fever virus L polyprotein viral ovarian tumor (vOTU) protease …; inhibition, % at 11.5 µM; actives 0.55% (n = 370,000); AID 651958, 2012
VHR inh abs – VHR1 phosphatase inhibitors, primary screen, biochemical, absorbance, uHTS. actives 0.52% (n = 290,000). AID 1654, 2009. inhibition, % at 13.3 µM. Dual specificity protein phosphatase 3 (Homo sapiens), P51452. recombinant VHR phosphatase, pNPP absorbance; in the data active = inhibition above about 50%
Target sequence (P51452 whole entry, looked up): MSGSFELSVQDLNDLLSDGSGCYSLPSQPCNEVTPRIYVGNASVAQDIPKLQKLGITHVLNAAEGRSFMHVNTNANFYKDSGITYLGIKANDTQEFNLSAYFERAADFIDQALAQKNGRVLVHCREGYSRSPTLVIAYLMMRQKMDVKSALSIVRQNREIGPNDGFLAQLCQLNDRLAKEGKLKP
SARS 3CLpro inh – SARS-CoV 3CLpro protease inhibitors, primary screen, biochemical, quenched FRET. inhibition, % at 6 µM. Replicase polyprotein 1ab (Severe acute respiratory syndrome coronavirus), P0C6X7. actives 0.14% (n = 290,000). recombinant SARS-CoV 3CLpro, quenched FRET peptide cleavage; in the data active = inhibition above about 12%
CCHF vOTU inh-2 – CCHFV vOTU protease inhibitors, confirmation, biochemical, Pep-AMC substrate, fluorescence. inhibition, % at 11.5 µM. AID 686976, 2013. Recombinant CCHFV vOTU. shares compounds with CCHF vOTU inh-1. actives 17% (n = 1,900)
Of the large screens only hits and unclear results are named; the others gave an inactive call (follow-up assays come after a bar, where shown). In the library only some 1.7% were active in any assay of this set; here they are far more common. Cut-off read from the data, not from the text of the source, unless noted: active = inhibition above about 30%; inactive = the rest.

CCc1nc2c(OCCC3CCCCC3)cccn2c1N(C)C(=O)c1ccc(C)cc1	CCHF vOTU inh-1 37.2 (no result: SSB-PriA inh, RecA intein inh, VHR inh abs, SARS 3CLpro inh) | CCHF vOTU inh-2 inactive
CC1(C)CC(=O)C(C=Nc2ccc(N)cc2)=C(O)C1	CCHF vOTU inh-1 63 | CCHF vOTU inh-2 inactive
N#C/C(=C\c1cccnc1)c1nc2ccccc2o1	none (no result: RecA intein inh, CCHF vOTU inh-1, VHR inh abs, SARS 3CLpro inh)
CCCCNc1c2c(nc3c(-c4ccccc4)c(C)nn13)CCC2	CCHF vOTU inh-1 30.1 (no result: RecA intein inh) | CCHF vOTU inh-2 inactive
COc1ccc(C(=O)c2ccc(N3CCOCC3)c([N+](=O)[O-])c2)cc1	CCHF vOTU inh-1 30.3 | CCHF vOTU inh-2 inactive
COc1ccc(OC)c(S(=O)(=O)Nc2ccc3c(c2)N(C(=O)c2ccco2)CC3)c1	none (no result: RecA intein inh, CCHF vOTU inh-1, VHR inh abs, SARS 3CLpro inh)
Cc1ccc(CN(C(=O)C(F)(F)F)C(C(=O)NC2CCCCC2)c2ccco2)cc1 (stereo not drawn)	CCHF vOTU inh-1 29.8 | CCHF vOTU inh-2 inactive
CC(=O)c1cccc(S(=O)(=O)N2Cc3cncnc3C2)c1	none (no result: RecA intein inh, CCHF vOTU inh-1, VHR inh abs, SARS 3CLpro inh)
Cc1cc(=O)n2c3c(c4c(cc13)c(CN(C)C)cc(=O)n4C)OC2	CCHF vOTU inh-1 90.1 (no result: RecA intein inh, VHR inh abs, SARS 3CLpro inh) | CCHF vOTU inh-2 51.0
CC(C)(C)C(=O)Oc1ccc(OCc2ccccc2)cc1	none (no result: RecA intein inh, CCHF vOTU inh-1, VHR inh abs, SARS 3CLpro inh)
CCOC(=O)C1(Cc2cccc(OC)c2)CCN(Cc2cccc(O)c2)CC1	CCHF vOTU inh-1 30.7 | CCHF vOTU inh-2 inactive
COc1ccccc1CNC(=O)COC(=O)C1CCN(c2ccc(C(F)(F)F)cn2)CC1	CCHF vOTU inh-1 44 (no result: VHR inh abs, SARS 3CLpro inh) | CCHF vOTU inh-2 inactive
CCCOc1ccc(S(=O)(=O)Nc2ccc3c(c2)OCC(C)(C)C(=O)N3C)cc1	none (no result: RecA intein inh, CCHF vOTU inh-1, VHR inh abs, SARS 3CLpro inh)
Nc1cc2c3c(c1)CCN3C(=O)CC2	none (no result: RecA intein inh, CCHF vOTU inh-1, VHR inh abs, SARS 3CLpro inh)
CCOc1ccc(NC(=NCc2ccc3c(c2)OCO3)SC2CC(=O)N(c3ccc(C(=O)O)cc3)C2=O)cc1 (stereo not drawn)	CCHF vOTU inh-1 30 | CCHF vOTU inh-2 inactive
COc1ccc(N=NC(=CO)C(=O)c2ccco2)cc1	none (no result: RecA intein inh, CCHF vOTU inh-1, VHR inh abs, SARS 3CLpro inh)
COC(=O)C1C(O)=C(C=Nc2ccccc2)C(=O)CC1(C)C (stereo not drawn)	none
CCC1SC(=NN=Cc2ccco2)NC1=O (stereo not drawn)	none (no result: RecA intein inh, CCHF vOTU inh-1, VHR inh abs, SARS 3CLpro inh)
O=c1[nH]nc(CNc2ccc(O)cc2)c2ccccc12	CCHF vOTU inh-1 53.1 | CCHF vOTU inh-2 inactive
Cc1ccc(NS(=O)(=O)c2cccc3cccnc23)c(Cl)c1	CCHF vOTU inh-1 37 | CCHF vOTU inh-2 inactive
Cc1cc(C)c(NC(=O)CNC(=O)COC(=O)C2CCN(c3ccc(C(F)(F)F)cn3)CC2)c(C)c1	CCHF vOTU inh-1 34 | CCHF vOTU inh-2 inactive
CC(O)(c1ccc(F)c(F)c1)c1nc(-c2cccc(C(F)(F)F)c2)cs1 (stereo not drawn)	CCHF vOTU inh-1 39 (no result: SSB-PriA inh, RecA intein inh, VHR inh abs, SARS 3CLpro inh) | CCHF vOTU inh-2 inactive
O=C(NC1CCCCC1)C(c1ccco1)N(C(=O)C(F)(F)F)C1CC1 (stereo not drawn)	none
COc1cc(C(c2c(C(=O)O)[nH]c3ccccc23)c2c(C(=O)O)[nH]c3ccccc23)ccc1OCc1ccccc1	CCHF vOTU inh-1 38.7 | CCHF vOTU inh-2 inactive
Cc1ccc(Cl)cc1N1CCN(C(=O)COc2ccc3c(c2)CCC3)CC1	CCHF vOTU inh-1 30.4 | CCHF vOTU inh-2 inactive
COc1ccc(C[C@@H]2c3cc(O)c(OC)cc3CCN2C)cc1O	none
COc1ccc(-c2coc3cc(Nc4ccc(C)cc4)cc(C)c3c2=O)cc1	none (no result: RecA intein inh, CCHF vOTU inh-1, VHR inh abs, SARS 3CLpro inh)
CCCCc1nnc(NC(=O)C2=COCCO2)s1	CCHF vOTU inh-1 32.7 | CCHF vOTU inh-2 inactive
